Screening data deposited in PubChem by National Center for Advancing Translational Sciences (NCATS).
VP16 counter – Gal4-VP16 reporter inhibition counter-screen. 310,000 compounds, 3.5% hits. AID 2546. Drosophila S2 Gal4-VP16 UAS-luciferase, luminescence, 20 h. Potency, µM (highest dose often 53.6 µM), for inactives: at the highest dose activity, negative = inhibition, usual class: inhibitors;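 note: Gal4-VP16 expression switched on by copper sulfate through the metallothionein promoter; nearly all actives have a fitted effect of over 50% in size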
ELG1 repair inh – inhibitors of ELG1-dependent DNA repair in HEK293T cells. HEK293T ELG1-luciferase reporter, luminescence, 16 h; DNA damage induced by 5-fluorouridine. Potency, µM (titrated, usually from 46.1 µM), without a hit: top-dose activity change, negative = inhibition, usual class: inhibitors. 330,000 compounds, 2.3% hits; note: nearly all actives have a fitted effect of over 55% in size
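Luminescence from the luciferase reporter, measured 30 min after ONE-Glo reagent at room temperature, was the read-out. Beforehand, 2,000 cells per well were exposed for 16 hr at 37 °C to 5-fluorouridine together with compound or vehicle.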
ALOX12 inh – inhibitors of human 12S-lipoxygenase ALOX12; P18054; purified 12hLO, xylenol orange hydroperoxide absorbance; 580,000 compounds, 1.1% hits; Potency, µM (highest dose often 108 µM), for inactives: top-dose activity change, negative = inhibition, most hits filed as inhibitors
Target sequence (P18054 whole entry, looked up): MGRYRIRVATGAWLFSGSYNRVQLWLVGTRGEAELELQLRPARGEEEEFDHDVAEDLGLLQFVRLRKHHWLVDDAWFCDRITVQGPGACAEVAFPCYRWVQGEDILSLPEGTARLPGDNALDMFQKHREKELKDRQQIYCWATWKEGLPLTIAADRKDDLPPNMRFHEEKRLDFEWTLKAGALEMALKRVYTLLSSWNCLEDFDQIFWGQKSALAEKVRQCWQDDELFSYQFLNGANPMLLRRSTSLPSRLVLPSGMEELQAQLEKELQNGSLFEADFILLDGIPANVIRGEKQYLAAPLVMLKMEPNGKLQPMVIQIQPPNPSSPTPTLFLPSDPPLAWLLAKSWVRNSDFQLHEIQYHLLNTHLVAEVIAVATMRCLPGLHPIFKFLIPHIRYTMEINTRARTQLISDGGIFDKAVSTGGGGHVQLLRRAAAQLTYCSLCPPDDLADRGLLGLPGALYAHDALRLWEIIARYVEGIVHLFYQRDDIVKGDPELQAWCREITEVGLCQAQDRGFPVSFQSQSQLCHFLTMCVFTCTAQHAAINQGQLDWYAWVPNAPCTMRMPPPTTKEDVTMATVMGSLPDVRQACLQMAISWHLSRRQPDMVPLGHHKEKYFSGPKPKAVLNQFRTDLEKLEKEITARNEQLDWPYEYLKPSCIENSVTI
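Purified human 12hLO at 150 nM in 25 mM Hepes, 0.01% Triton X-100, pH 7.0, preincubated 15 min at room temperature with compound. Reaction started with 40 uM arachidonic acid, 30 min at room temperature. Hydroperoxide measured by Fe-xylenol orange, 573/405 nm absorbance ratio.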
RORgamma inh – blocks mouse ROR gamma transcriptional activity; P51450; Drosophila S2 Gal4-RORgamma UAS-luciferase reporter, 20 h; Potency, µM (highest dose often 53.6 µM), for inactives: at the highest dose activity change, negative = inhibition, most hits filed as inhibitors; 310,000 compounds, 5.4% hits; AID 2551; note: nearly all actives have a fitted effect of over 60% in size
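Compounds are pin-transferred onto Drosophila Schneider cells expressing a copper-inducible Gal4–ROR gamma transactivation domain fusion. After 1 hr, copper sulfate is added to 700 uM final; luciferase is read 20 hr later.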
DT40 TDP1 no CPT – qHTS for Inhibitors of human tyrosyl-DNA phosphodiesterase 1 (TDP1): qHTS in cells in absence of CPT | Potency, µM (top dose mostly 46.2 µM), without a hit: at the top dose activity change, negative = growth inhibition, actives largely listed as inhibitors | 420,000 compounds, 15% hits | DT40 Tdp1-/- hTDP1 cells, no CPT, ATP luminescence, 48 h; note: nearly all actives have a fitted effect of over 55% in size
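Luminescent ATP content (CellTiter-Glo) served as the growth readout. Knockout chicken DT40 cells expressing human TDP1 were exposed to compounds without camptothecin for a minimum 48 hr at 37 °C.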
TDP1 cell CPT – growth inhibition of DT40 Tdp1-/-;hTDP1 cells with camptothecin (screen for TDP1 inhibitors); chicken DT40 Tdp1-/-;hTDP1 cells + 20 nM CPT, ATP luminescence, 48 h; Potency, µM (titrated, usually from 46.2 µM), without a hit: top-dose activity change, negative = growth inhibition, usual class: inhibitors; 420,000 compounds, 12% hits; AID 686979; note: nearly all actives have a fitted effect of over 55% in size
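Chicken DT40 Tdp1-/- cells stably complemented with human TDP1 were seeded at 400 cells/well in medium containing 20 nM camptothecin, exposed to pin-transferred compounds, and grown at 37 °C for at least 48 hr. Viability was read as ATP luminescence.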
The depositor's hits bear a star; ? = inconclusive; nt = not tested or not shown; [ ] = dose if it differs, or a comment. A selection: hits, their analogues and other compounds. The true share with any hit is near 15%. Calls come from the whole dose curve; as a rule, active = well fitted curve in the direction sought with a large enough effect; inconclusive = small, poorly fitted or top-dose-only effect, or another doubt; inactive = no such curve, though single readings can be large; an effect the other way counts as inactive or inconclusive. % is set by controls: 0 for no effect and ±100 for the full control effect; potency is the fitted concentration of half-maximal effect.

SMILES | VP16 counter | ELG1 repair inh | ALOX12 inh | RORgamma inh | DT40 TDP1 no CPT | TDP1 cell CPT
CC(C)C[C@@H](NC(=O)[C@@]1(O)C[C@@H](O)[C@H](O)[C@@H](NC(=O)c2ccc(F)c(Cl)c2)C1)C(N)=O | nt | nt | 56% | nt | nt | nt
Cc1ccc(C)c(NC(=O)C2CCN(c3ncnc4c3nc3n4CCCCC3)CC2)c1 | nt | nt | -23% | nt | 2% | -11%
Cc1nc(NC(=O)CSc2nnc(-c3ccccc3F)n2C)sc1C | nt | nt | -1% | nt | nt | nt
CCCCN(Cc1ccccc1)c1ccc(NS(=O)(=O)c2ccc(C(C)(C)C)cc2)cc1C(=O)O | nt | nt | 14µM* | nt | nt | nt
CCCCCCC(=O)N(O)C1CC(=O)N(Cc2ccccc2)C1=O (stereo not drawn) | -78% | 15% | ? | 10µM* | 13µM* | 13µM*
O=C1/C(=C/c2cccnc2)CC/C1=C\c1cccnc1 | -18% | ? | 6% | 1% | ? | ?
COc1ccc(Sc2ccc(NC(=O)c3ccccc3Cl)cc2C#N)cc1 | 3% | ? | 85% | ? | 13µM* | ?
CCOc1cccc(C2C(C#N)=C(N)Oc3cc(C)[nH]c(=O)c32)c1OCC (stereo not drawn) | 0% | 12% | -5% | -20% | 5% | 7%
C=CCNC(=S)N1CCN(c2cc3c(cc2F)c(=O)c(C(=O)O)cn3CC)CC1 | -11% | ? | 6% | -14% | ? | ?
CCOC(=O)c1ccc(NC(=O)Cn2cc(C(=O)c3ccc(CC)cc3)c(=O)c3ccc(C)nc32)cc1 | nt | nt | -14% | nt | 5.8µM* | 12µM*
Cc1cc(C)n(CC(O)COc2ccc(Cl)cc2Cl)n1 (stereo not drawn) | 5% | ? | 4% | -17% | 21µM* | ?
CCNc1nc2c(c(=O)[nH]c(=O)n2C)n1CC(C)C | 1% | 19% | 10%[57.4 µM] | -23% | -8% | 5%
CC(=O)c1cc2ccc(O)cc2oc1=O | -6% | 5% | -1% | 3% | 6% | -2%
COc1ccccc1NS(=O)(=O)c1cccc(C(=O)N/N=C/c2c(C)nn(-c3ccccc3)c2N2CCCC2)c1 | -14% | ? | -8% | 29% | 21µM* | 21µM*
FC(F)(F)c1ccc(Nc2nnnc3ccccc23)cc1 | 17% | 20% | -28% | ? | 3.7µM* | ?
c1ccc(-c2cc3nc(NCc4ccc5c(c4)OCO5)ccn3n2)cc1 | nt | nt | -5% | nt | ? | ?
Cc1ccc(N2C(=O)CC(c3cccs3)C3=C2CCCC3=O)cc1 (stereo not drawn) | nt | nt | -2% | nt | nt | nt
O=C(C[n+]1cc(Br)cc2ccccc21)c1ccccc1 | 1% | -18% | ? | 123% | 18µM* | 18µM*
COc1cccc(CN2CCCCCCNC(=O)[C@@H]3CCC[C@@H]32)c1OC | nt | nt | -1% | nt | nt | nt
Cc1ccc(C(=O)N/N=C/c2nc3ccccc3n2C)cc1 | -11% | ? | -15% | 11µM* | 18µM* | ?
NC1=NC[C@@H](Cc2ccc(O)cc2)N1CCC12CC3CC(CC(C3)C1)C2 | nt | nt | ? | nt | 21µM* | 21µM*
CC(C)C/C=N/NC(=O)c1ccccc1 | nt | nt | 39% | nt | nt | nt
CN1CCN(C2Cc3ccc(F)cc3Sc3cc(F)c(Cl)cc32)CC1 (stereo not drawn) | nt | nt | ? | nt | 10µM* | 18µM*
Cc1ccc(NC(=O)c2cnc3ccccc3n2)cc1F | nt | nt | 3% | nt | nt | nt
O=C(C[n+]1cc(-c2ccc(Cl)cc2)n2c1CCC2)Nc1nc(-c2ccc(F)cc2)cs1 | -10% | 10% | 126% | 4% | 18µM* | ?
SMILES | VP16 counter | ELG1 repair inh | ALOX12 inh | RORgamma inh | DT40 TDP1 no CPT | TDP1 cell CPT
O=C(N/N=C/C1CC=CCC1)c1ccc(Cl)cc1O (stereo not drawn) | 10µM* | 9% | -6% | 13µM* | -2% | -2%
COC(=O)c1cc(NC(=O)c2cc(-c3ccccc3Cl)oc2C(F)(F)F)ccc1N1CCOCC1 | -5% | ? | -2% | 18% | 21µM* | ?
CC1=C(C(=O)Nc2cc(C)cc(C)c2)C2(CCCCC2)OC1=O | nt | nt | -10% | nt | -24% | ?
CCC1Oc2ccc(C)cc2N(CC(=O)NCc2cccc(OC)c2)C1=O (stereo not drawn) | 22µM* | -21% | -5% | ? | 10µM* | ?
CCOc1ccc(NC(=O)N(C(C)C)C2CCN(C(C)=O)CC2)cc1 | nt | nt | -7% | nt | -7% | 3%
COC(CNC(=S)Nc1ccc([N+](=O)[O-])cc1)OC | 16% | 4% | -3% | -15% | 4% | 1%
Cc1cc(C)c2cc(C(=O)N3CCCCC3)[nH]c2c1C | nt | nt | -40% | nt | nt | nt
Cc1cn(C[C@H](NC(=O)c2cccc(F)c2)C(=O)O)c(=O)[nH]c1=O | nt | nt | -3%[176 µM] | nt | nt | nt
CCOC(=O)c1ccc(NC(=O)Cn2cc(C(=O)c3ccc(Cl)cc3)c(=O)c3ccc(C)nc32)cc1 | nt | nt | -19% | nt | 3.3µM* | 4.6µM*
CC(=O)N1CCc2cc(S(=O)(=O)Nc3ccc(C)cc3)ccc21 | -23% | -8% | 0% | ? | ? | ?
CCN(CC)c1ccc(C2Nc3cccc4cccc(c34)N2)cc1 | -1% | ? | ? | -41% | 16µM* | ?
CCc1cc(=O)oc2c3c(cc(OCC(=O)NCCCCCC(=O)O)c12)OC(C)(C)CC3 | 0% | ? | -16% | 1% | 12% | 3%
O=C(CNc1cccc([N+](=O)[O-])c1)NC(=O)NC1CCCCC1 | nt | -7% | -52% | nt | ? | 15µM*
O=C(Nc1ccc(O)cc1)c1cc(-c2ccncc2)nc2ccccc12 | nt | nt | 1% | nt | nt | nt
O=C(NCCc1ccccc1)Nc1ccc(CN2CCOC2=O)cc1 | nt | nt | 28% | nt | nt | nt
CCOC(CNC(=O)c1ccc2c(c1)ncn2-c1ccc(OCc2ccccc2)cc1)OCC | nt | nt | 11% | nt | nt | nt
Cc1nc(-c2ccccc2)cc(N2CCCC2)n1 | 5% | 20% | 6% | 12% | -15% | 0%
COc1ccc(NC(=O)c2ccc(CN3C(=O)NC4(CCOCC4)C3=O)cc2)cc1OC | nt | nt | 28% | nt | nt | nt
COC(=O)c1ccc(-n2cc(-c3ccc(OC)cc3)[nH]c2=S)cc1 | ? | -5% | ? | 3.2µM* | 0% | -2%
N#CC(C(=O)CCc1ccccc1)C(=O)NC1CCCCC1 (stereo not drawn) | nt | nt | -22% | nt | nt | nt
CC(=O)N1CCCC(c2nn(C)c(=O)n2Cc2ccccc2)C1 (stereo not drawn) | nt | nt | 29% | nt | nt | nt
CCc1noc2ncnc(N3CCCC(C(=O)NCc4cccc(OC)c4)C3)c12 (stereo not drawn) | nt | nt | -29% | nt | nt | nt
c1ccc(Cc2nn3c(Cn4nnc5ccccc54)nnc3s2)cc1 | -12% | 15% | 56µM* | 36% | -25% | ?
COc1ccc(-c2noc(CCC(=O)N3CCN(c4cccc(F)c4)CC3)n2)cc1 | nt | ? | 3% | nt | ? | ?
N#CC(C(=O)NCCc1ccccc1)c1nc2ccccc2nc1N1CCCCC1 (stereo not drawn) | 1% | -2% | 9% | -7% | -27% | 21µM*
